Assay outcomes as filed in PubChem BioAssay.
Most compounds without a hit are left out; they make up all but 6% or so of the library.
TSHR agonist: activates the human thyroid stimulating hormone receptor. HEK293-CNG-TSHR cells (CNG channel as cAMP sensor), membrane potential dye, cAMP. Potency, µM (top dose mostly 57.1 µM), for the others: at the highest dose activation, usual class: activators. P16473. 0.48% of 73,000 active; active means well fitted activation curve with a large enough effect in the main read-out, with a control signal flat, not every such curve was filed as active; inconclusive means small, poorly fitted or top-dose-only effect, or a change in a side signal; inactive means no such curve, though single readings can be large or run the other way; % of control where 0% means no effect;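 further: the control signal comes from parental cells without the receptor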
Target sequence (P16473 whole entry, looked up): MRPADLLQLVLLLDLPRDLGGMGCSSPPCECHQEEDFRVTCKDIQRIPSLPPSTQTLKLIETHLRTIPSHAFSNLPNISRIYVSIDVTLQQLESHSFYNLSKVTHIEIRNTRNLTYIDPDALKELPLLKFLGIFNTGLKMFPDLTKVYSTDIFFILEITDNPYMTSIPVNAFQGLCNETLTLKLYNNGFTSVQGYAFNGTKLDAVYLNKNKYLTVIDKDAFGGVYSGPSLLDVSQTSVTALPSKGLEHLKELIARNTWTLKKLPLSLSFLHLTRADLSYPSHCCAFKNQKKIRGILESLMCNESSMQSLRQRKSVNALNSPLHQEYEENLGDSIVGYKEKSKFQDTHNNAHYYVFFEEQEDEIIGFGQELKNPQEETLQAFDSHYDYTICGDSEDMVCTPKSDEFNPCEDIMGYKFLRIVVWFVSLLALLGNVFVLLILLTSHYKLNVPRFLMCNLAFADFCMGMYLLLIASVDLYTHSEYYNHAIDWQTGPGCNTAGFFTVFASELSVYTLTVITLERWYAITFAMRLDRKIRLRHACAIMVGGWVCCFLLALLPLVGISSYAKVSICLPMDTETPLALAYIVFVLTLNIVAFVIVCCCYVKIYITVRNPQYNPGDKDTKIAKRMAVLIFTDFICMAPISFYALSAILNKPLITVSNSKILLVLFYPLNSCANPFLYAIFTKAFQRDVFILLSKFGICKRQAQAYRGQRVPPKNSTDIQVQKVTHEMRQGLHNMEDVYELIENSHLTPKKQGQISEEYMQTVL
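HEK 293 cells stably expressing TSHR and a modified CNG channel, with CNG-only parental cells as counterscreen, were preloaded 60 min at room temperature with membrane potential dye containing 100 uM RO 20-1724. Compound exposure was 30 min, and depolarization was read as fluorescence at 590 nm.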
HEK293 cAMP ctrl: counter-screen for TSHR agonists: cAMP increase in parental HEK293. parental HEK293 CNG cAMP sensor, membrane potential fluorescence. Potency, µM (titrated, usually from 57.1 µM), for inactives: at the top dose activation, most hits filed as activators. 2.5% of 73,000 active. AID 938; further: % of control where 0% means no effect; nearly all actives have a fitted effect of over 55% in size
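Parental HEK 293 cells stably expressing a cAMP-gated CNG channel were loaded with membrane potential dye containing 100 uM RO 20-1724 for 60 min. Compound added for 30 min; depolarization read as fluorescence intensity at 590 nm.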
CRE-bla Fsk: CRE-bla signaling modulation under forskolin stimulation; CHO CRE-bla reporter (cAMP response element driving beta-lactamase), forskolin EC10, beta-lactamase ratio; Potency, µM (titrated, usually from 38.2 µM), for the others: top-dose activity change, negative = inhibition, actives largely listed as activators; 2.5% of 71,000 active; AID 662; active means well fitted activation curve with a large enough effect in the signal ratio, with a control signal flat, not every such curve was filed as active; inconclusive means small, poorly fitted or top-dose-only effect, or effect the other way, or a change in a side signal; the % refers to the signal ratio; further: % of control where 0% means no effect
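Cells were plated overnight at 37 °C, exposed to compound titrations plus EC10 NKH 477 for 3 h, then given CCF4 dye for 2 h at room temperature. Blue/green (460/530 nm) ratio was converted to %Activity and AC50 values calculated.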
ERK AVP block: vasopressin-driven ERK pathway inhibition; 0.99% of 72,000 active; Potency, µM (doses to about 57.5 µM), without a hit: at the highest dose activity, negative = inhibition, actives largely listed as inhibitors; HEK293-V1b, vasopressin-stimulated pERK AlphaScreen; further: on the % scale 0 is the no-effect control and ±100 the full control effect; nearly all actives have a fitted effect of over 55% in size
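HEK293 cells stably expressing V1b receptor, preincubated 30 min at 37 °C with compound, then stimulated 5 min with 25 nM vasopressin. Phospho-ERK by AlphaScreen SureFire after 5 h RT; normalized to DMSO and vasopressin; AC50 by Hill fit.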
An asterisk follows results filed as active; u = inconclusive; x = no result shown; [ ] = dose if it differs, or a comment. Unless noted, the call rests on the fitted dose curve; in most records, active means well fitted curve in the direction sought with a large enough effect; inconclusive means small, poorly fitted or top-dose-only effect, or another doubt; inactive means no such curve, though single readings can be large; an effect the other way counts as inactive or inconclusive. Potency means the concentration at half of the fitted maximal effect.

SMILES	TSHR agonist	HEK293 cAMP ctrl	CRE-bla Fsk	ERK AVP block
c1nc(N2CCCC2)c2[nH]cnc2n1	6%[11.4 µM]	13%	9%	32µM*
COc1ccc(Cl)cc1NC(=O)CN(C)C(C)C(=O)NCC1CCCCC1 (centres undefined)	u	u	u	15%
CC1CCCCN1CCNC(=O)c1cc2c(-c3ccccc3F)nn(C)c2s1 (centres undefined)	16%	21%	23%	-13%
O=C(CSc1nc2ccccc2c(=O)[nH]1)c1ccc(O)c(O)c1	0%[11.4 µM]	0%	15%	16µM*
COC(=O)c1ccc(C(NC(=O)OCc2ccccc2)/C(=C/[C@@H](C)C(=O)NCc2ccncc2)c2cccnc2)cc1 (some centres undefined)	7%	1%	-12%	5%
COc1cccc(-c2ccc3ncnc(Nc4ccccc4)c3c2)c1	u	20µM*	u	u
O=S(=O)(c1ccccc1)N1CCC2(CCCN(Cc3ccccc3)C2)CC1	u	16µM*	-5%	6%
O=C(c1ccco1)N1CCN(c2nc(C3CC3)nc3sc4c(c23)CCCC4)CC1	u	u	u	7%
S=C1SCN(C2CCCCCCCCCCC2)CN1C1CCCCCCCCCCC1	-8%[11.4 µM]	-17%[11.4 µM]	4%[7.6 µM]	-16%[11.5 µM]
COC(=O)c1ccccc1NC(=O)c1cc(OC)cc(OC)c1	u	25µM*	u	11%
CCOC(=O)c1c(NC(=O)c2nn(CC)cc2Br)c(C#N)nn1-c1ccccc1	x	14%	7.9µM*	-10%
CC(=O)Cc1nsc(NC(=O)c2ccc(-c3cc(C(F)(F)F)ccc3Cl)o2)n1	25%	25%	0.63µM*	-11%
CO[C@@H]1COC(=O)[C@H](C)NC(=O)[C@@H](C)COC(=O)[C@H](C)NC(=O)C/C=C\[C@H]1C	-5%[11.4 µM]	4%[11.4 µM]	x	5%[11.5 µM]
Clc1ccc(Cn2nnc(-c3ccc(CN4CCOCC4)cc3)n2)cc1	u	32µM*	-6%	18%
CC(C)N(C)C	-7%	13%	9%	-15%
Cc1csc2nc(CSc3nncn3-c3ccccc3)c(Br)n12	x	0%	u	-16%
Nc1nnnn1/N=C/c1ccccc1OCc1ccc(Cl)cc1Cl	u	32µM*	u	20%
NC1CONC1=O (centres undefined)	x	x	x	8%
O=C(CSc1nnc(-c2ccc(Cl)s2)o1)N1CCc2ccccc21	19%	16%	-3%	1%
COCCN(C(=O)Cn1nnc2ccccc21)C(C(=O)NC1CCCC1)c1cccc(OC)c1OC (centres undefined)	u	20µM*	-2%	5%
N#CCCn1c(=O)cnc2cnc(N3CCOCC3)nc21	6%	9%	23%	6.3µM*
O=C1N=C(O)CN1/N=C\c1ccc(-c2ccc([N+](=O)[O-])cc2)o1	-12%	-16%	u	0%
CN(C)C(=O)c1ccc(-c2cc(NCc3cccnc3)ncn2)cc1	0%	-8%	-4%	-2%
COCCn1c(=O)c(-c2ccc(F)c(F)c2)nc2cncnc21	u	u	16µM*	-19%
O=C(Nc1ccccc1N1CCCC1)c1cc2ccccc2o1	1%	15%	7%	-3%
Cc1cc(OCC(=O)Nc2ccc3c(c2)OCCO3)ccc1Cl	u	0.25µM*	0%	u
